Test results published in the supplement of paper PMC12819154, “High-throughput peptide-centric local stability assay extends protein–ligand identification to membrane proteins, tissues and bacteria” (Nature Structural & Molecular Biology, 2025).

Each target was assayed with CN[C@@H]1C[C@H]2O[C@@](C)([C@@H]1OC)n1c3ccccc3c3c4c(c5c6ccccc6n2c5c31)C(=O)NC4 [staurosporine] (assay: log2 fold change of tryptic peptide abundance, ligand vs vehicle (limited proteolysis) (log2 ratio); higher = more trypsin-susceptible (destabilized)). Conditions: ligand concentration: 20 uM; sample: mouse liver crude lysate; replicate design: treated separately.

Sequence of UniProt O08648 (O08648 whole entry): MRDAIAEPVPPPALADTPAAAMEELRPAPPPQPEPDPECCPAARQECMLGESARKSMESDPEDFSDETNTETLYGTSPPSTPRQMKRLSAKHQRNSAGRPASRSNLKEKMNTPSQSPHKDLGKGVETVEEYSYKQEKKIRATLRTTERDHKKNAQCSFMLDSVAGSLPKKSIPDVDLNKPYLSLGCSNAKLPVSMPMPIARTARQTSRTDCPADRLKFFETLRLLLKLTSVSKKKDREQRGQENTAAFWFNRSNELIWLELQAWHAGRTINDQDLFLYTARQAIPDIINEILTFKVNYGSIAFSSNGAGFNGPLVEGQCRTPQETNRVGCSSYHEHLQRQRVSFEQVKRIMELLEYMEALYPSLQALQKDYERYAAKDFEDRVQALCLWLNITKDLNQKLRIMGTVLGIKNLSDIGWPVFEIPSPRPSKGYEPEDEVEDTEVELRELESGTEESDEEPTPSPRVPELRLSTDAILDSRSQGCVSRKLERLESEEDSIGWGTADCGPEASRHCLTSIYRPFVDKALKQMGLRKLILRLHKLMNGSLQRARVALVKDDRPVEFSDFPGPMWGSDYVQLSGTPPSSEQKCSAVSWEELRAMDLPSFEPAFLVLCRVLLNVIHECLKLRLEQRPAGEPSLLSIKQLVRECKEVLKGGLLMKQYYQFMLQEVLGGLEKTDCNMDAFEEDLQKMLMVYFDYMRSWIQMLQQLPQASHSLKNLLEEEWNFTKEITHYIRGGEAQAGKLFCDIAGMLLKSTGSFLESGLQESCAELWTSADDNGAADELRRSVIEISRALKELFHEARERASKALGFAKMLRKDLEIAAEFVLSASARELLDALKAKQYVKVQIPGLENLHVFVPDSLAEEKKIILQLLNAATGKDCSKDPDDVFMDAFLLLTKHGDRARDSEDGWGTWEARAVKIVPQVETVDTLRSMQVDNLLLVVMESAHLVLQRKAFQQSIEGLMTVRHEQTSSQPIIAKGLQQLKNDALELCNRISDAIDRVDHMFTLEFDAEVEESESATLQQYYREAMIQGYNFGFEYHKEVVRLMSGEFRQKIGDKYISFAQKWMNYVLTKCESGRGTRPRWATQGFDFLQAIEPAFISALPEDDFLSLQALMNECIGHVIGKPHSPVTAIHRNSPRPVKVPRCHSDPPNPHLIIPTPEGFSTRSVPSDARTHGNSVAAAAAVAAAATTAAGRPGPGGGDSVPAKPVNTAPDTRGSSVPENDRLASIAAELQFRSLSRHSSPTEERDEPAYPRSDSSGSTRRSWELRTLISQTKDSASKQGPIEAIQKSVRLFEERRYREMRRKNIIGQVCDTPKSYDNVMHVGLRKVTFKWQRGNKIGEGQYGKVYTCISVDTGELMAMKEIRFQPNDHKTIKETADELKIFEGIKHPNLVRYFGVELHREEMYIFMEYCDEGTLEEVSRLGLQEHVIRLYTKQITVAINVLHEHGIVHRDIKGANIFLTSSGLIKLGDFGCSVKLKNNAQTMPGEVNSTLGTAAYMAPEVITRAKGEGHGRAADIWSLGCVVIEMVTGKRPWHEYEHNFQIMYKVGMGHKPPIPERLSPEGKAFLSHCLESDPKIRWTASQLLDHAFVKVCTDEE
Sequence of UniProt Q9R0T8 (Q9R0T8 whole entry): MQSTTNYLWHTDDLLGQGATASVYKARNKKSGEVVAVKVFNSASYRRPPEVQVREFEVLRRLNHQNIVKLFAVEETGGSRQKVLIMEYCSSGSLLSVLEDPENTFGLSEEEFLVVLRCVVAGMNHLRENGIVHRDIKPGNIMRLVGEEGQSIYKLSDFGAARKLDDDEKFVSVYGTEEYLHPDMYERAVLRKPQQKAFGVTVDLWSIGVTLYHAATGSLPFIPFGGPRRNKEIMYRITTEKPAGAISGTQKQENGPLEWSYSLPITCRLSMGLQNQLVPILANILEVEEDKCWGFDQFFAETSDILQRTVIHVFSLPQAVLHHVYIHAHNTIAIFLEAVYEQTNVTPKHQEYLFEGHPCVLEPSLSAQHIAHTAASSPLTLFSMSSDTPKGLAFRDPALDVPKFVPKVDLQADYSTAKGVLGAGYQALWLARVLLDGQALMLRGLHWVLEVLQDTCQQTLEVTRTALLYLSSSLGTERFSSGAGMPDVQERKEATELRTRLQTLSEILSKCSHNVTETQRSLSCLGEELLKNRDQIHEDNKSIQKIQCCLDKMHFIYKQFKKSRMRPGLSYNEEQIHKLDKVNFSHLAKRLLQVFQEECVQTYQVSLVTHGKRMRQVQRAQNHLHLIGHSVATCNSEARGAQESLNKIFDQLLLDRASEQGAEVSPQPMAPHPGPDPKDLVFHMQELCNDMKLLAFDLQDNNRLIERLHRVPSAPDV
Sequence of UniProt P56657 (P56657 whole entry): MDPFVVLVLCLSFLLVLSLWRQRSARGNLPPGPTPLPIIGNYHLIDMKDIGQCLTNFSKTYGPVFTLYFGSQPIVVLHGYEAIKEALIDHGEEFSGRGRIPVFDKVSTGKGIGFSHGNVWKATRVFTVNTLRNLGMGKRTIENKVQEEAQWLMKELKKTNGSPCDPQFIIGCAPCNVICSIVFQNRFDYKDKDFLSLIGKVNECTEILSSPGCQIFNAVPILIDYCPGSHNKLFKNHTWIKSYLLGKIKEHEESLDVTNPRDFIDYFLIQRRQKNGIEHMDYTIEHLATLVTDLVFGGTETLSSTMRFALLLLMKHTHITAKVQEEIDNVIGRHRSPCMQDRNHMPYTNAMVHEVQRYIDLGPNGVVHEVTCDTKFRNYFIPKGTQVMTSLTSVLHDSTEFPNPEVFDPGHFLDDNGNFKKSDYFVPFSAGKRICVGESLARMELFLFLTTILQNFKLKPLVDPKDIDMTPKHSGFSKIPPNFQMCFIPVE
Sequence of UniProt P70236 (P70236 whole entry): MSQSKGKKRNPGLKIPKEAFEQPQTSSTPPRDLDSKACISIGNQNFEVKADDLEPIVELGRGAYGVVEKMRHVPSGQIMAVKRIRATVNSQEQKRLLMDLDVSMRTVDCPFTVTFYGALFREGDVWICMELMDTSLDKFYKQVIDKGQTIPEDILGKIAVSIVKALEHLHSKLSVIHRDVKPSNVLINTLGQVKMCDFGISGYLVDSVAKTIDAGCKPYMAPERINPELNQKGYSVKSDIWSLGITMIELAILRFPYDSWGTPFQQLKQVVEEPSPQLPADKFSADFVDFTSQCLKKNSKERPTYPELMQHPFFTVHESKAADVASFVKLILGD
Sequence of UniProt Q9Z1M4 (Q9Z1M4 whole entry): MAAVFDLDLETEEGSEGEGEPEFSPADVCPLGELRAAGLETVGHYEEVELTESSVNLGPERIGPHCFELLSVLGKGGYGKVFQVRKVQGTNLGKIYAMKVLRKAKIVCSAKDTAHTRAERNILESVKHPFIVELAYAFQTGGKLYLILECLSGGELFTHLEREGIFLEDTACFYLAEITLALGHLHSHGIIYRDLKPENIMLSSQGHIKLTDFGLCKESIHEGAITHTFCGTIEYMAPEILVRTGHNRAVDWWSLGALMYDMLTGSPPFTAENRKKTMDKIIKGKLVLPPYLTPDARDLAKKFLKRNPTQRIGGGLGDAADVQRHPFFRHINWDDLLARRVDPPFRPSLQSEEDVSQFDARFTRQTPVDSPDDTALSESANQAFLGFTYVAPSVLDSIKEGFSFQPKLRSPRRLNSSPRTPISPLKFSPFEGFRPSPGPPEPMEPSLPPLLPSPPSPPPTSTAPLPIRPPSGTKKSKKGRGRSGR
Sequence of UniProt Q9JM62 (Q9JM62 whole entry): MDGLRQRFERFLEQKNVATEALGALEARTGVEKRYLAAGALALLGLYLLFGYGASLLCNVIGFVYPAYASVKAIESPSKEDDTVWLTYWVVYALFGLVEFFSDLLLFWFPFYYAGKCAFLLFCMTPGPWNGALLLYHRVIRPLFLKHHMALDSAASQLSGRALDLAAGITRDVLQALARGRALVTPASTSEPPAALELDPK
Sequence of UniProt P30561 (P30561 whole entry): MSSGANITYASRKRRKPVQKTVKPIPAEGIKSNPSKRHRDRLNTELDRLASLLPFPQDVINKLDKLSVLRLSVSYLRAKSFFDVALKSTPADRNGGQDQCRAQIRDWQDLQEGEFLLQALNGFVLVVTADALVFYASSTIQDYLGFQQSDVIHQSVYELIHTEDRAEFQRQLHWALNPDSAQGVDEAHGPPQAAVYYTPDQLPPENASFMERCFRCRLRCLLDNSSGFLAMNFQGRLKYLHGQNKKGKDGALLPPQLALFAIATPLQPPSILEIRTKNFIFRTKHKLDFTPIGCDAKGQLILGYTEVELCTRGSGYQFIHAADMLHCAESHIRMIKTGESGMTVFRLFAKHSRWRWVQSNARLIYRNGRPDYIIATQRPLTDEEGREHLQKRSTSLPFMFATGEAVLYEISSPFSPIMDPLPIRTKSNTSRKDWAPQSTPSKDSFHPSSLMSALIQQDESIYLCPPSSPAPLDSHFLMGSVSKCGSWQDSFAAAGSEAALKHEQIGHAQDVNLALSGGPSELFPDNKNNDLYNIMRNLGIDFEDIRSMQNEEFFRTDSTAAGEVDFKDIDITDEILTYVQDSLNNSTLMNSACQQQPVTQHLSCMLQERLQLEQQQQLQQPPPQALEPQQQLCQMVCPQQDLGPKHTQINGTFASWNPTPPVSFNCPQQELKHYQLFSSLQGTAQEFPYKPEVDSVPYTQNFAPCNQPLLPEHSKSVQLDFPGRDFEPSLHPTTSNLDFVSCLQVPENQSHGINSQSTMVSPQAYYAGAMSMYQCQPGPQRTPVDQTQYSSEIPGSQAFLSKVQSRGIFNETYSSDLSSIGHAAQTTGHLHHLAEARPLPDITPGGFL
Sequence of UniProt P22907 (P22907 whole entry): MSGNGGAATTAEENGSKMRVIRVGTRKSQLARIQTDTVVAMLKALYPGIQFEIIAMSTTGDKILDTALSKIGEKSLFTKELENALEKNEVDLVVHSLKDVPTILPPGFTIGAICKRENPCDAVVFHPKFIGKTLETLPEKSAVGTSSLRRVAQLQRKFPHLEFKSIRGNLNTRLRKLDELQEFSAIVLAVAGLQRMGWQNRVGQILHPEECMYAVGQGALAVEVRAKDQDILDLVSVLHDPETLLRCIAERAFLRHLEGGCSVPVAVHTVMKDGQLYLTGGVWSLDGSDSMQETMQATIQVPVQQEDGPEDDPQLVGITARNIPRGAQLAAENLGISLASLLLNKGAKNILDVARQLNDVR

With “UniProt P70236 (peptide sequence: ADDLEPIVELGR, peptide start residue: 50)” as the target, how does the log2 fold change read?
The log2 fold change was -2.01.

How did the log2 fold change turn out when “UniProt Q5U5V2 (peptide sequence: ENFIWNLK, peptide start residue: 175)” was run?
Its log2 fold change is -0.924.

“UniProt Q923T9 (peptide sequence: GAILTTMLVSR, peptide start residue: 302)” was tested. Which log2 fold change did it give?
Its log2 fold change is -0.876.

“UniProt Q9R0T8 (peptide sequence: DIKPGNIMR, peptide start residue: 135)” was tested. Which log2 fold change did it give?
Its log2 fold change is -1.44.

“UniProt Q6PDN3 (peptide sequence: VSDVYDIEER, peptide start residue: 1482)” was tested. Which log2 fold change did it give?
Its log2 fold change is -1.2.

“UniProt P30561 (peptide sequence: HKLDFTPIGCDAK, peptide start residue: 285)” was tested. Which log2 fold change did it give?
Its log2 fold change is -1.1.

For “UniProt Q5F2E8 (peptide sequence: AGNILLTEPGQVK, peptide start residue: 150)”, which log2 fold change is on record?
Its log2 fold change is -2.13.

How did the log2 fold change turn out when “UniProt O88643 (peptide sequence: LTDFGFCAQITPEQSKR, peptide start residue: 384)” was run?
Its log2 fold change is -2.39.

With “UniProt P56395 (peptide sequence: YYTLEEIQK, peptide start residue: 11)” as the target, how does the log2 fold change read?
Its log2 fold change is 0.367.

For “UniProt Q60932 (peptide sequence: LTFDSSFSPNTGKK, peptide start residue: 110)”, which log2 fold change is on record?
Its log2 fold change is -0.605.

With “UniProt Q9Z1M4 (peptide sequence: IGPHCFELLSVLGK, peptide start residue: 62)” as the target, how does the log2 fold change read?
The log2 fold change was -0.47.

How did the log2 fold change turn out when “UniProt Q9CYZ2 (peptide sequence: LGEWNEK, peptide start residue: 113)” was run?
The log2 fold change was 0.397.

With “UniProt Q8K0D0 (peptide sequence: SKLTENLVALK, peptide start residue: 140)” as the target, how does the log2 fold change read?
The log2 fold change was -2.51.

How did the log2 fold change turn out when “UniProt Q9ERE3 (peptide sequence: PTDFDFLK, peptide start residue: 32)” was run?
The log2 fold change was -2.47.

How did the log2 fold change turn out when “UniProt O35495 (peptide sequence: LADFGLAR, peptide start residue: 853)” was run?
Its log2 fold change is -1.69.

Which log2 fold change does the source give for “UniProt Q60772 (peptide sequence: LGNPEIAR, peptide start residue: 47)” here?
The log2 fold change was 0.494.

How did the log2 fold change turn out when “UniProt Q91WL5 (peptide sequence: GLLMLDGQTWFQHR, peptide start residue: 128)” was run?
Its log2 fold change is 0.409.

With “UniProt Q7TMR0 (peptide sequence: AHNAFDPSSVLLSR, peptide start residue: 459)” as the target, how does the log2 fold change read?
The log2 fold change was 0.784.

With “UniProt P24604 (peptide sequence: ELGSGLFGVVR, peptide start residue: 374)” as the target, how does the log2 fold change read?
The log2 fold change was -0.989.

How did the log2 fold change turn out when “UniProt Q9JK48 (peptide sequence: NFIEGDYK, peptide start residue: 149)” was run?
The log2 fold change was 0.247.

With “UniProt P56657 (peptide sequence: NHMPYTNAMVHEVQR, peptide start residue: 343)” as the target, how does the log2 fold change read?
The log2 fold change was -0.322.

“UniProt Q9JM62 (peptide sequence: NVATEALGALEAR, peptide start residue: 16)” was tested. Which log2 fold change did it give?
Its log2 fold change is 0.439.

“UniProt O08648 (peptide sequence: IFEGIKHPNLVR, peptide start residue: 1382)” was tested. Which log2 fold change did it give?
Its log2 fold change is -0.814.

How did the log2 fold change turn out when “UniProt P22907 (peptide sequence: ELENALEKNEVDLVVHSLK, peptide start residue: 80)” was run?
The log2 fold change was -0.802.

With “UniProt Q9CR62 (peptide sequence: NGLDVLLK, peptide start residue: 261)” as the target, how does the log2 fold change read?
The log2 fold change was 0.377.

For “UniProt Q91YH5 (peptide sequence: ALASVLLQDHIR, peptide start residue: 45)”, which log2 fold change is on record?
The log2 fold change was 0.309.

How did the log2 fold change turn out when “UniProt A6X919 (peptide sequence: AGTAAPAPDGLAGR, peptide start residue: 60)” was run?
Its log2 fold change is 0.335.
